# Values without a mark were called inactive. Results filed as inconclusive are left out. A call without a number means that no potency is given here. Active and inactive are the calls of the source. Unless noted, calls follow the shape of the dose curve; as a rule, active = well fitted curve in the direction sought with a large enough effect; inconclusive = small, poorly fitted or top-dose-only effect, or another doubt; inactive = no such curve, though single readings can be large; an effect the other way counts as inactive or inconclusive.
# Tests used:
# [1] = Cell Viability - LYMP1-003 - Assay at 24 hr (AID 963)
# How it was run: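 CellTiter-Glo luminescence (intracellular ATP) read after 24 hr, 37 C compound exposure of 2500 LYMP1-003 human lymphoblastoid cells/well in complete medium; qHTS concentration series; AC50 via standard Hill equation.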
# [2] = Cell Viability - LYMP2-010 (AID 981);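 also: cells exposed to compound for 24 hours at 37 °C; nearly all actives have a fitted effect of over 55% in size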; also: potency is read from the fitted curve at half-maximal effect
# How it was run: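 qHTS cytotoxicity, 1536-well: 2500 cells/well, 5 hr settle, 24 hr compound at 37 C, CellTiter-Glo 30 min RT, luminescence read. Decrease in ATP = toxicity; AC50 via standard Hill equation. Positive control tetraoctylammonium bromide.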
# [3] = target: Bile acid receptor (Homo sapiens) (UniProt Q96RI1); assay: qHTS assay for small molecule antagonists of farnesoid X receptor signaling (AID 588526; calls by dose curve)
# Sequence of Bile acid receptor (Homo sapiens) (Q96RI1 whole entry, looked up): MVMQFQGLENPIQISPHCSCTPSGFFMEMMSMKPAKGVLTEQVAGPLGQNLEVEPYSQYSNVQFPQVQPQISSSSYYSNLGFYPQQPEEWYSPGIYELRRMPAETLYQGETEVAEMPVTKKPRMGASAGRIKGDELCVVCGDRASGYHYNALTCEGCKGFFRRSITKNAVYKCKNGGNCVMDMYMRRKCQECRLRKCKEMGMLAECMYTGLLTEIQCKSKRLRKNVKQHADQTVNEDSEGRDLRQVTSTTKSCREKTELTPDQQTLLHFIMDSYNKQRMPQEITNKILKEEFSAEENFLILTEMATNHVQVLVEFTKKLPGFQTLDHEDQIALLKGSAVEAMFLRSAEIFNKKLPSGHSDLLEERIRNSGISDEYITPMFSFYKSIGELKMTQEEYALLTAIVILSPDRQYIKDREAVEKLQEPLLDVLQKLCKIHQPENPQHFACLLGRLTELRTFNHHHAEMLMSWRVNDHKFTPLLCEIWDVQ
# How it was run: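 Beta-lactamase reporter antagonist mode: HEK293T FXR-UAS-bla cells, titrated compound, CDCA stimulation, 16 h 37 C, CCF4 dye 2 h RT. Data normalized to CDCA 50 uM and DMSO; Hill-fit IC50.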
# [4] = target: Peroxisome proliferator-activated receptor delta (Homo sapiens) (UniProt Q03181); assay: qHTS assay for small molecule antagonists of peroxisome proliferator-activated receptor delta signaling (AID 588535; active = well fitted inhibition curve with a large enough effect in the signal ratio, with a control signal flat, not every such curve was filed as active; the % refers to the signal ratio)
# Sequence of Peroxisome proliferator-activated receptor delta (Homo sapiens) (Q03181 whole entry, looked up): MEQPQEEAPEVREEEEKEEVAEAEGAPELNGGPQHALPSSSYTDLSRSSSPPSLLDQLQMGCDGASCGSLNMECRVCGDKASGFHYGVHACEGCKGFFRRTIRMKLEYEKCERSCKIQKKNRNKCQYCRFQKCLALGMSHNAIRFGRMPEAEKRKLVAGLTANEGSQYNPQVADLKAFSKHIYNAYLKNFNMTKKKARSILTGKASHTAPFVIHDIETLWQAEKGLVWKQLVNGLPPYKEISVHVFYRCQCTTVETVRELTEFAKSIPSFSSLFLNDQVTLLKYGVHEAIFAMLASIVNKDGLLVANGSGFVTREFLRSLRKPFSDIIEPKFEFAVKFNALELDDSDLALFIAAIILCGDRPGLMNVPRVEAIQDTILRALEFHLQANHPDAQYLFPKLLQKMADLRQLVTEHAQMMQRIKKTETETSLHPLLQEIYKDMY
# How it was run: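 Antagonist-mode qHTS using GeneBLAzer PPAR-delta-UAS-bla HEK293T cells; compound exposure 18 hrs at 37 C over a titration. Ratiometric CCF4 fluorescence at 460/530 nm; concentration-response points fitted to the Hill equation.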
# [5] = Cell Viability - Jurkat (AID 426;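 active = dose-dependent loss of cell ATP signal giving a full or clear fitted curve, ranked by lower potency value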;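 also: potency is read from the fitted curve at half-maximal effect; cells exposed to compound for 40 hours at 37 °C before ATP read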); details: qHTS
# How it was run: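 Luminescent ATP read-out (CellTiter-Glo, 20 min at room temperature) after 40 hr compound exposure at 37 °C of Jurkat E6-1 cells, 5000/well. Decreased ATP taken as cytotoxicity; AC50 from standard Hill equation.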
# [6] = Cell Viability - SK-N-SH (AID 435; calls by dose curve; also: potency is read from the fitted curve at half-maximal effect); details: SK-N-SH neuroblastoma cell viability qHTS
# How it was run: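 SK-N-SH human neuroblastoma cells (1500/well) were exposed to compounds in complete medium for 40 h at 37 °C, and intracellular ATP was then measured by CellTiter-Glo luminescence. AC50 was taken from Hill fits, normalized to DMSO and 100 uM tamoxifen.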
# [7] = Cellular Toxicity (caspase-3) Hek293 (AID 664);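 also: cells exposed to compound for 16 h at 37 °C before readout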
# How it was run: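 Luminescent Caspase-Glo 3/7 readout (aminoluciferin release) in HEK293 cells after 16 h compound treatment, 37 °C. Normalization: DMSO = basal, 100 uM tamoxifen = 100% stimulation. Concentration-response fitted with standard Hill equation for AC50.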
# [8] = qHTS assay for small molecule activators of the human pregnane X receptor (PXR) signaling pathway (AID 720659; call rule not given here)
# [9] = Cell Viability - H-4-II-E (AID 543); also: nearly all actives have a fitted effect of over 35% in size
# How it was run: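 qHTS, rat hepatoma H-4-II-E, 1500 cells/well; 40 hr compound exposure, 37 °C; CellTiter-Glo ATP luminescence after 20 min RT; AC50 by standard Hill fit.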
# [10] = Cell Viability - LYMP2-004 (AID 966);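 also: cells exposed to compound for 24 h; nearly all actives have a fitted effect of over 65% in size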; also: potency is read from the fitted curve at half-maximal effect
# How it was run: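 Luminescent ATP read-out (CellTiter-Glo, 30 min RT) after 24 hr compound exposure at 37 C; 2500 lymphoblastoid cells/well, complete medium. Decrease in ATP = cytotoxicity; AC50 from standard Hill model.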
# [11] = target: Retinoic acid receptor RXR-alpha (Homo sapiens) (UniProt P19793); assay: qHTS assay for small molecule agonists of retinoid X receptor alpha signaling (AID 588544; calls by dose curve)
# Sequence of Retinoic acid receptor RXR-alpha (Homo sapiens) (P19793 whole entry, looked up): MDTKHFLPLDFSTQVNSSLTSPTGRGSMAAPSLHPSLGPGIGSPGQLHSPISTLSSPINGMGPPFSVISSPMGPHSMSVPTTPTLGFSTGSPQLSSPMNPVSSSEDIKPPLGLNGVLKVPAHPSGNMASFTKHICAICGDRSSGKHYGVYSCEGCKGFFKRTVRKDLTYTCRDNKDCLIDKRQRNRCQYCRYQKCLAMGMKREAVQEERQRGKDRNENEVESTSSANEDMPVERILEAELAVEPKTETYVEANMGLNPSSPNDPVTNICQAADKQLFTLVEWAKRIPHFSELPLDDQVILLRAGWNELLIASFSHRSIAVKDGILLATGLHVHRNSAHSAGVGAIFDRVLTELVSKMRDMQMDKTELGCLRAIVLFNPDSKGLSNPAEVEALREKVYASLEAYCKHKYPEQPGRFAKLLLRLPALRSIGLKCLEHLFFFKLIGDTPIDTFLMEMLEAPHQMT
# [12] = qHTS Assay for Identification of Small Molecule Antagonists for NFkB Signaling Pathway (AID 895; active = well fitted inhibition curve with a large enough effect in the signal ratio, with a control signal flat, not every such curve was filed as active; the % refers to the signal ratio)
# How it was run: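 Beta-lactamase reporter read-out (460 and 530 nm emission ratio, 405 nm excitation, 2 hrs substrate loading RT) after 5 hr stimulation with 10 pM TNF alpha in compound-treated NFkB-bla ME-180 cells in low-serum medium.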
# [13] = qHTS Assay for Identification of Small Molecule Agonists for Hypoxia Response Element Signaling Pathway (AID 914; active = well fitted activation curve with a large enough effect in the signal ratio, with a control signal flat, not every such curve was filed as active; the % refers to the signal ratio); details: ME-180 (cervical carcinoma) HRE-bla reporter, beta-lactamase ratio, CoCl2, 17 h; activation: hits give high values
# How it was run: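 Read-out: CCF4 FRET ratio of 460nm to 530nm emission (excitation 405nm) after 2.5 hours at room temperature, taken from HRE-bla ME-180 cells that had been exposed to compound and EC50 CoCl2 for 17 hours.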
# [14] = qHTS assay to identify small molecules that stimulate interleukin-8 (IL-8) secretion (AID 651758; active = well fitted activation curve with a large enough effect in the signal ratio; the % refers to the signal ratio)
# How it was run: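 Secreted IL-8 measured homogeneously by TR-FRET (two labelled anti-IL-8 antibodies, 1-3 h at room temperature) after a 16 h, 37 C compound treatment of THP-1 cells at 2000 cells/well.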
smiles,measurement,setting,value
COC(=O)NC(=S)Nc1ccccc1NC(=S)NC(=O)OC,Potency,[1],inactive
same,Potency,[2],inactive
same,outcome,[3],inactive
same,Potency,[4],inactive
COP(=S)(OC)Oc1ccc([N+](=O)[O-])cc1,Potency,[5],> 92 µM
same,Potency,[6],> 92 µM
same,outcome,[7],inactive
same,Potency,[2],inactive
same,outcome,[3],inactive
same,outcome,[8],inactive
ClC1=C(Cl)C2(Cl)C3C4CC(C5OC45)C3C1(Cl)C2(Cl)Cl (stereo unspecified),Potency,[6],> 92 µM
same,Potency,[9],inactive
same,outcome,[7],inactive
same,Potency,[10],20 µM (active)
same,Potency,[2],50.1 µM (active)
c1ccc(N=Nc2ccccc2)cc1,Potency,[5],47.9 µM (active)
same,Potency,[6],> 92 µM
same,Potency,[9],inactive
same,Potency,[10],inactive
same,Potency,[11],inactive
same,outcome,[8],inactive
CC(C)N(CC[C@@](C(N)=O)(c1ccccc1)c1ccccn1)C(C)C,Potency,[12],inactive
CC(C)[C@@]1(NC(=O)[C@@H]2C[C@H]3c4cccc5[nH]cc(c45)C[C@@H]3N(C)C2)O[C@]2(O)[C@H]3CCCN3C(=O)CN2C1=O,activation,[13],9.33%
COc1ccc(OC)c([C@H](O)[C@H](C)N)c1,Potency,[12],inactive
CNC(=O)N(C)c1nnc(C(C)(C)C)s1,Potency,[4],inactive
same,Potency,[11],inactive
CCCCCCCCCc1ccc(O)cc1,Potency,[5],> 92 µM
same,Potency,[1],inactive
same,Potency,[10],inactive
same,Potency,[11],inactive
same,Potency,[14],inactive

# Source: PubChem BioAssay (NCATS)
